# Screening data: PubChem BioAssay, Broad Institute
# U2OS ROS induce – raises reactive oxygen species in U2OS cancer cells. U2OS ROS induction, H2DCF-DA fluorescence. ROS induction (% of piperlongumine), % at 10 µM. 46,000 compounds, 2% hits. AID 624156; in the data active = ROS induction above about 79%, passing the limit was not always enough
# Numbers stand for hits; n = inactive. Shown is part of a subset that was picked to be rich in hits.
SMILES,U2OS ROS induce
C[C@@H]1O[C@@H](OC[C@H]2OC(Oc3c(-c4ccc(OCCO)c(OCCO)c4)oc4cc(OCCO)cc(O)c4c3=O)[C@H](O)[C@@H](O)[C@@H]2O)[C@H](O)[C@H](O)[C@H]1O (stereo partly specified),n
COc1ccc(NC(=O)C2CCCCC2C(=O)O)cc1OC (stereo unspecified),n
Cc1cccc(C)c1OCc1nnc(CCc2ccccc2)o1,n
COC(=O)[C@]1(CCC(=O)OC(C)(C)C)N=C(c2ccc(OCCCO)cc2)O[C@@H]1c1ccccc1,n
C[C@H]1CN([C@@H](C)CO)C(=O)c2cc(NC(=O)NC3CCCCC3)ccc2O[C@H]1CN(C)C(=O)Nc1ccc(C(F)(F)F)cc1,n
C[C@@H]1CN([C@@H](C)CO)C(=O)c2cccc(NC(=O)CCCCCC(=O)Nc3ccccc3N)c2O[C@H]1CN(C)Cc1ccc(Cl)c(Cl)c1,153.6
COc1ccc(C(=O)Nc2ccccc2C(=O)NC(C(=O)O)C(C)C)cc1 (stereo unspecified),n
C[C@@H]1CN([C@@H](C)CO)C(=O)c2cccc(NC(=O)CCCCCC(=O)Nc3ccccc3N)c2O[C@H]1CN(C)Cc1ccccc1,n
C[C@H](CO)N1C[C@H](C)[C@H](CN(C)C(=O)Nc2ccc3c(c2)OCO3)Oc2ncc(-c3cccc(F)c3)cc2C1=O,n
CCOC(=O)c1ccc(NC(=O)O[C@H]2[C@H](OC(=O)Nc3ccccc3)[C@@H](OC(=O)Nc3ccccc3)[C@@H](OC)O[C@@H]2CO)cc1,88.3
CC1=CCC(c2cnc(-c3ccccc3)c(C)c2)N(C)C1c1ccccc1 (stereo unspecified),n
C[C@H](CO)N1C[C@H](C)[C@H](CN(C)Cc2ccc(Oc3ccccc3)cc2)Oc2ccc(NS(=O)(=O)c3cn(C)cn3)cc2CC1=O,n
CC(C)(C)OC(=O)Nc1ccc(/C=N/NC(=O)c2cccc(C(=O)NO)c2)cc1,n
C[C@H]1CN([C@@H](C)CO)C(=O)Cc2cc(NS(=O)(=O)c3cn(C)cn3)ccc2O[C@@H]1CN(C)Cc1ccncc1,79
C[C@@H]1CN([C@@H](C)CO)C(=O)c2cccc(NC(=O)c3ccc(-c4nccs4)cc3)c2O[C@H]1CN(C)Cc1ccc(C(=O)Nc2ccccc2N)cc1,n
C[C@@H]1CN([C@H](C)CO)C(=O)Cc2cc(NC(=O)NC3CCCCC3)ccc2O[C@H]1CN(C)Cc1ccc(C(=O)O)cc1,n
COc1ccc(C(=O)NCc2cccnc2)cc1C(=O)NCc1cccnc1,n
CCOC(=O)c1c(/N=C/C2C(=O)c3ccccc3C2=O)sc(C)c1C,n
CC1(C)CC(=O)c2cc(C#N)c(SCSc3nc4c(cc3C#N)C(=O)CC(C)(C)C4)nc2C1,n
Cc1cc(NC(=O)/C=C/c2ccc(F)cc2)no1,n
C[C@H](CO)N1C[C@H](C)[C@H](CN(C)S(C)(=O)=O)Oc2ncc(-c3cccc(C(F)(F)F)c3)cc2C1=O,n
OCCNC(=S)NC12CC3CC(CC(C3)C1)C2,n
C[C@@H]1CN([C@H](C)CO)C(=O)c2cccc(NS(=O)(=O)c3cccs3)c2O[C@@H]1CN(C)Cc1ccncc1,n
COc1ccc([Si](C)(C)[C@@H]2[C@@H](CCn3cc([C@H](O)c4ccccc4)nn3)O[C@]3(C(=O)N(Cc4cccc(N5CCC5=O)c4)c4ccccc43)[C@H]2C)cc1,n
COc1cc(Br)cc(/C=N/N(CCO)C2=NS(=O)(=O)c3ccccc32)c1OC,115
SMILES,U2OS ROS induce
C[C@H](CO)N1C[C@H](C)[C@@H](CN(C)C(=O)Nc2ccccc2)Oc2c(NC(=O)C3CC3)cccc2C1=O,n
COc1ccc(NC(=O)Nc2ccc3c(c2)CC(=O)N([C@@H](C)CO)C[C@@H](C)[C@@H](CN(C)CC2CC2)O3)cc1,n
C[C@@H]1CN([C@H](C)CO)C(=O)c2cc(NC(=O)C3CC3)ccc2O[C@H]1CN(C)C(=O)Nc1ccc(C(F)(F)F)cc1,n
O=C(Cc1noc2ccccc12)NCCOC12CC3CC(CC(C3)C1)C2,n
COc1cccc(Nc2nc(C3(C)CC4(CC(C)OC4=O)C(=O)O3)cs2)c1 (stereo unspecified),92
C=C(C)C(=O)O[C@H]1C[C@@]2(C)OC(=CC2=O)/C(COC(C)=O)=C\[C@H]2OC(=O)C(=C)C12 (stereo partly specified),n
COc1ccc(N=c2cc(-c3ccc(OC)cc3)oc3ccc(O)cc23)cc1,193
C[C@@H]1CN([C@@H](C)CO)C(=O)c2cccc(NC(=O)C3CCCCC3)c2O[C@H]1CN(C)Cc1ccc(Cl)c(Cl)c1,n
C=C1C(=O)O[C@H]2[C@H]1[C@@H](OC(=O)/C(C)=C\C)C(OC(C)=O)/C(C(=O)OC)=C\CC[C@@]1(C)O[C@H]21 (stereo partly specified),98
Cc1ccc(S(=O)(=O)N2C=Cc3ccccc3C2c2c[nH]c3ccccc23)c(C)c1 (stereo unspecified),n
C=Cn1c2ccccc2c2nc3ccccc3nc21,n
COc1cc(OC)c(C(=O)NCCCN(C)C)cc1OC,n
C[C@H](CO)N1C[C@H](C)[C@H](CN(C)Cc2ccc(Oc3ccccc3)cc2)Oc2ccc(NC(=O)CCC(F)(F)F)cc2C1=O,n
CC(C)NC(=O)N(C)C[C@@H]1Oc2ccc(NS(=O)(=O)c3ccccc3)cc2CC(=O)N([C@@H](C)CO)C[C@@H]1C,n
C[C@H]1CN([C@@H](C)CO)C(=O)Cc2cc(NC(=O)c3ccncc3)ccc2O[C@@H]1CN(C)S(=O)(=O)c1ccc(Cl)cc1,n
CC(C)(C)NC(=O)CSc1nc2ccccc2nc1SCC(=O)NC(C)(C)C,n
O=C(NCc1ccco1)c1ccc(Cn2c(=S)[nH]c3ccc(Br)cc3c2=O)cc1,81
COC(=O)CCCCCCC(=O)N/N=C/c1nccs1,n
Cc1ccc(Cl)cc1N1CCN(CCCNc2nc3ccccc3n3c(C)nnc23)CC1,n
CC(C)(C)c1ccc(-c2nnc(-c3ccccc3NC(=O)/C=C\C(=O)O)o2)cc1,80.1
COc1ccc(NC(=O)N(C)C[C@H]2Oc3ccc(NC(=O)c4ccncc4)cc3CC(=O)N([C@@H](C)CO)C[C@@H]2C)cc1,n
C[C@@H]1CN([C@@H](C)CO)C(=O)c2cc(NC(=O)C3CC3)ccc2O[C@@H]1CN(C)Cc1ccc(Oc2ccccc2)cc1,n
COc1ccc(CN(C)C[C@@H]2OCCCC[C@@H](C)Oc3ccc(NS(=O)(=O)c4ccc(F)cc4)cc3C(=O)N([C@H](C)CO)C[C@@H]2C)cc1,n
CCc1ccc(/C=C2\Sc3ccccc3N(CC(=O)O)C2=O)cc1,n
CNC[C@@H]1Oc2ccc(N(C)C)cc2CC(=O)N([C@H](C)CO)C[C@H]1C,n
SMILES,U2OS ROS induce
COC(=O)N(C)C[C@H]1OCc2cnnn2CCCC(=O)N([C@@H](C)CO)C[C@H]1C,n
O=C(c1nc2ccccc2[nH]1)N1CCOCC1,n
COc1ccc(CSc2nnc(CSc3cccs3)n2C)cc1,87
COCCOC(=O)N1C(=O)[C@@]2(c3ccccc31)[C@H](C(=O)N1CCc3cc(OC)c(OC)cc3C1)[C@H]1C(=O)O[C@H](c3ccccc3)[C@H](c3ccccc3)N1[C@@H]2c1ccccc1OCCO,121
COc1ccc(C#Cc2ccc3c(c2)[C@]2(C(=O)N3)[C@H](c3ccccc3OCCO)N3[C@H](c4ccccc4)[C@H](c4ccccc4)OC(=O)[C@H]3[C@@H]2C(=O)N2CCN(c3ncccn3)CC2)cc1,n
O=C1O[C@H](c2ccccc2)[C@H](c2ccccc2)N2[C@H]1[C@@H](C(=O)N1CCN(c3ncccn3)CC1)[C@]1(C(=O)Nc3ccc(C#CCCO)cc31)[C@H]2c1ccc(OCCO)cc1,n
CC(C)NC(=O)N(C)C[C@@H]1Oc2ccc(NS(=O)(=O)c3ccc(Cl)cc3)cc2CC(=O)N([C@@H](C)CO)C[C@@H]1C,n
